# According to the supplement of paper PMC12067093, “Discovery and optimisation of a covalent ligand for TRIM25 and its application to targeted protein ubiquitination” (Chemical Science, 2025):
# Targets with the largest changes are over-represented here; the source holds about 21,000 in all.
# Compound: Cc1cc(ccc1-c1ccccc1)C(=O)N1CCCN(CC1)C(=O)CCl [compound 10]
# Experiment: probe-labelled cysteine peptide fold change vs DMSO (competition) (log2 fold change); higher = less target engagement (more negative = stronger competition)
# Conditions: THP-1, incubation time: 4 h
# 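Note: competitive profiling in live THP-1 cells: cysteine peptides tagged with an iodoacetamide desthiobiotin (IA-DTB) probe, intensity after compound treatment relative to DMSO-treated cells.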
# UniProt Q92619, sequence (Q92619 whole entry, looked up): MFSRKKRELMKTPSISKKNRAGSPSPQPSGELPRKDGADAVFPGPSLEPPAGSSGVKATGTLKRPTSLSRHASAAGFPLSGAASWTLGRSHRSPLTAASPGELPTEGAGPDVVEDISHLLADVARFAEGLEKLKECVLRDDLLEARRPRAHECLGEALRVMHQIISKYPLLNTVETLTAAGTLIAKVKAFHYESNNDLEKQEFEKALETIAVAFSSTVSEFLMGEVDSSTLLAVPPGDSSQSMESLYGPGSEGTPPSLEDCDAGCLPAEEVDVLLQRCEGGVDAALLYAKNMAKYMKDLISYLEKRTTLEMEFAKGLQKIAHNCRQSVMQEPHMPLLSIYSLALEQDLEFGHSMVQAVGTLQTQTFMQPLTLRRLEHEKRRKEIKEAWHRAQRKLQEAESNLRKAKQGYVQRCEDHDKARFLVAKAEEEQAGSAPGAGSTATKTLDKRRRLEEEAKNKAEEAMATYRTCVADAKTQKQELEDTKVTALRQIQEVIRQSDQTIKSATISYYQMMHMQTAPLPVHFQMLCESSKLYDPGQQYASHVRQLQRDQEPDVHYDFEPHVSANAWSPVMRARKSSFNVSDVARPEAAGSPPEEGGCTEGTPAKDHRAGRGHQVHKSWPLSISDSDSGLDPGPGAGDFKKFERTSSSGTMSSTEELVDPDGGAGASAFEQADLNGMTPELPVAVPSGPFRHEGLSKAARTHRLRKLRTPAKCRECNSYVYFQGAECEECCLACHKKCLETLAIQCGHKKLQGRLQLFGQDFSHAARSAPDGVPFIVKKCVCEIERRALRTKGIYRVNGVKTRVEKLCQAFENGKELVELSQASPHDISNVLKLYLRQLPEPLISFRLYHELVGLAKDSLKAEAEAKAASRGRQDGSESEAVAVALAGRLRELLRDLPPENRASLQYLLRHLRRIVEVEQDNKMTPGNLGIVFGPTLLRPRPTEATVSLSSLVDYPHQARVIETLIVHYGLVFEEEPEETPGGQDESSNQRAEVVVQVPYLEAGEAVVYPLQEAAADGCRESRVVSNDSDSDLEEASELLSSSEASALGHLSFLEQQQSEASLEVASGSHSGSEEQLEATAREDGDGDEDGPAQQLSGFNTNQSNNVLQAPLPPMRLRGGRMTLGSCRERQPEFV
# UniProt O43488, sequence (O43488 whole entry, looked up): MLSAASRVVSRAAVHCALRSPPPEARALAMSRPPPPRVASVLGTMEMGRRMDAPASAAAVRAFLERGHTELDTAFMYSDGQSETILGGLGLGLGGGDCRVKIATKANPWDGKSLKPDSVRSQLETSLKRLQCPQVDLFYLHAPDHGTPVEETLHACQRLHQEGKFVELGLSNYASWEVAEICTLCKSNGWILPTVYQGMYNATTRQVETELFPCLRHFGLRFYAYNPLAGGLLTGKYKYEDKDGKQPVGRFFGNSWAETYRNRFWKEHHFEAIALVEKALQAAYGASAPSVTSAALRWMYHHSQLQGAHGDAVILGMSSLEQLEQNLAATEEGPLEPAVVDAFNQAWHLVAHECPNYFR
# UniProt Q9ULJ7, sequence (Q9ULJ7 whole entry, looked up): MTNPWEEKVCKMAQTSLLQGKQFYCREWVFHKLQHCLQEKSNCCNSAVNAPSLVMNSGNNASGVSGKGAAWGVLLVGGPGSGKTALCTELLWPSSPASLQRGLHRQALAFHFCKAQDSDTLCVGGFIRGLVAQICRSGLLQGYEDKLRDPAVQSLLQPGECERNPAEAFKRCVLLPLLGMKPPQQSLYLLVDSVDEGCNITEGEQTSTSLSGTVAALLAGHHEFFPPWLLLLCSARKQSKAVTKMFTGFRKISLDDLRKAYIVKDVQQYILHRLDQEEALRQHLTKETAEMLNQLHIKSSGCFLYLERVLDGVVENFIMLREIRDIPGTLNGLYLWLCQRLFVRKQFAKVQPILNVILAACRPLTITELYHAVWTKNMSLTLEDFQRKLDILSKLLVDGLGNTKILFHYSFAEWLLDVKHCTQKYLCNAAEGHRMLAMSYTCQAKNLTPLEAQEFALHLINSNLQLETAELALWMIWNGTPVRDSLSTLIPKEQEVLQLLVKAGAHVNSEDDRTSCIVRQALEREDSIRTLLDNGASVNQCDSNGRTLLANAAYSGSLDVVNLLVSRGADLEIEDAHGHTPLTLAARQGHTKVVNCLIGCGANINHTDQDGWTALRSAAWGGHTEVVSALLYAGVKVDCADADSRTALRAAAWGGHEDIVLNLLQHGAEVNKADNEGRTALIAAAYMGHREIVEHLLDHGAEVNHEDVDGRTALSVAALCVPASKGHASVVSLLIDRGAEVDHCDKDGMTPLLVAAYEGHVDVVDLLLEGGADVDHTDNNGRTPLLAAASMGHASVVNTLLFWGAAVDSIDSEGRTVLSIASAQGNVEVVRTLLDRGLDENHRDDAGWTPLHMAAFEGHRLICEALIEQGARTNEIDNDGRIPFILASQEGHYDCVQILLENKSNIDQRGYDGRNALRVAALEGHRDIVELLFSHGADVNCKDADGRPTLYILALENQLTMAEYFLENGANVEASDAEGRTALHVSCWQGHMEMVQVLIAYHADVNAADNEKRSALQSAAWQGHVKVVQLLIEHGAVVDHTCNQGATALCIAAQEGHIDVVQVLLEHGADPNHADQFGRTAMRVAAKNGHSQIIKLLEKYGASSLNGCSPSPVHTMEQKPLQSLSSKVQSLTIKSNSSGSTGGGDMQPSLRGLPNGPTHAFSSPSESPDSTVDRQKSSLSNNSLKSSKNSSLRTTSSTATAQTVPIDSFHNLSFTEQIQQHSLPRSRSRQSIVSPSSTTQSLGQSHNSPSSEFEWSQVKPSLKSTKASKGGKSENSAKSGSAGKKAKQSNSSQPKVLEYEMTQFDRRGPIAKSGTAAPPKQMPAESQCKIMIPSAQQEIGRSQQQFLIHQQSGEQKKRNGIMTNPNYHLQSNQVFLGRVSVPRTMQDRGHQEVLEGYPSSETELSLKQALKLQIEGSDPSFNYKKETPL
# UniProt Q6NXE6, sequence (Q6NXE6 whole entry, looked up): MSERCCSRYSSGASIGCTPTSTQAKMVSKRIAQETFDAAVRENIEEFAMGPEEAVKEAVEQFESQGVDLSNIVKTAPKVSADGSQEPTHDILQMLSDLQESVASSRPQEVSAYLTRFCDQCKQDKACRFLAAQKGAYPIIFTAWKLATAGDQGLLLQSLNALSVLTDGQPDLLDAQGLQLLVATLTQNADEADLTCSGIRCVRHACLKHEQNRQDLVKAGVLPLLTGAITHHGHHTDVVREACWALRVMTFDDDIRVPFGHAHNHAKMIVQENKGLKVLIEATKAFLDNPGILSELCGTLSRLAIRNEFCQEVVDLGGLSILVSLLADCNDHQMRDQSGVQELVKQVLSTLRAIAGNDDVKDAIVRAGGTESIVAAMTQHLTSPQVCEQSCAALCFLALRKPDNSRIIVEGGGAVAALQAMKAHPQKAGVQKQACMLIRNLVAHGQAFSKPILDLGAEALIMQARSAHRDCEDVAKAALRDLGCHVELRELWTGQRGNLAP
# UniProt Q8NHH9, sequence (Q8NHH9 whole entry, looked up): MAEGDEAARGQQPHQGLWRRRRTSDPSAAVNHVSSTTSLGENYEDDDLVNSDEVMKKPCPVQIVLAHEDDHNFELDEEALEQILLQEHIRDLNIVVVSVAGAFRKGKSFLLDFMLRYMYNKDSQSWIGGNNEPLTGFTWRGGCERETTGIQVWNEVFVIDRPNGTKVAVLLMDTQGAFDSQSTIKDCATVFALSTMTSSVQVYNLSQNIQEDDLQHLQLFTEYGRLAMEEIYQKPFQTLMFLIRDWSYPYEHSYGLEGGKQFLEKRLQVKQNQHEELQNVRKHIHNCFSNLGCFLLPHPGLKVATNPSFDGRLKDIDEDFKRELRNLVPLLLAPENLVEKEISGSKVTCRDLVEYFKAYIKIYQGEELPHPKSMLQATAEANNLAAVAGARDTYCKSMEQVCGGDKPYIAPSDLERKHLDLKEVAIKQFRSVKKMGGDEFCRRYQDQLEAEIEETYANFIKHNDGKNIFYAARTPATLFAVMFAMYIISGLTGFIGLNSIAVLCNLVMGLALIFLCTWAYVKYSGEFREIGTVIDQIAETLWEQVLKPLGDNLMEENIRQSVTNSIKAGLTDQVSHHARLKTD
# UniProt Q9NVV5, sequence (Q9NVV5 whole entry): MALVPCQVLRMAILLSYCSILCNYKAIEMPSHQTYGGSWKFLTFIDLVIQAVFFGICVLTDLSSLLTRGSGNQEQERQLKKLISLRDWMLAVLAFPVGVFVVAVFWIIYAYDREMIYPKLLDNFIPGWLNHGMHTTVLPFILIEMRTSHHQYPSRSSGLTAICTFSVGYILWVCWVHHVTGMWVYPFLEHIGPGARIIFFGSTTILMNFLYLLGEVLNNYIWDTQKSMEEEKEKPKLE
# UniProt P32121, sequence (P32121 whole entry, looked up): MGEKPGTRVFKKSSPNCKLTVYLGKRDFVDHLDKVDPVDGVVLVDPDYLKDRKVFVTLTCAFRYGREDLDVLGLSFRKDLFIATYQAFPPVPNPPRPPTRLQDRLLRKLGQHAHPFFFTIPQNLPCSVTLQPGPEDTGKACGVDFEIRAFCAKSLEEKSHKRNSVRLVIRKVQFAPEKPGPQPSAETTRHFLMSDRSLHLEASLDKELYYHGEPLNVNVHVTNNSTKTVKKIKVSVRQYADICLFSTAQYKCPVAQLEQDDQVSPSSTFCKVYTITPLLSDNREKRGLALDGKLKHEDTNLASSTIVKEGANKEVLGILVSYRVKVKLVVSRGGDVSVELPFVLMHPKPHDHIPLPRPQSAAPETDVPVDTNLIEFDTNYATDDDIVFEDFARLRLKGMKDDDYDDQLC
# UniProt Q8NBU5, sequence (Q8NBU5 whole entry, looked up): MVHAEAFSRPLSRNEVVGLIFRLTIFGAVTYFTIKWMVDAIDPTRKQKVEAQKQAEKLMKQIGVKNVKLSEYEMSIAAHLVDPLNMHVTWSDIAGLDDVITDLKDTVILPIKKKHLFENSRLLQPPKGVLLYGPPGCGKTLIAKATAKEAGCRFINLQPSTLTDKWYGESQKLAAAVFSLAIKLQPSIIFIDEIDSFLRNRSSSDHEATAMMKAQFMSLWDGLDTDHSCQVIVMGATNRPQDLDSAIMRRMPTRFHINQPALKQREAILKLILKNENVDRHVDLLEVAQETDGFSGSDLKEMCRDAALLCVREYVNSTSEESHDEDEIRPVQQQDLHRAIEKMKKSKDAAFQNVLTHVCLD
Target,probe-labelled cysteine peptide fold change (10 µM),probe-labelled cysteine peptide fold change (50 µM)
ASCC3_Q8N3C0_366_KAGEDLEVSEGLMCFDPK (UniProt Q8N3C0),-0.217,-0.375
ATRX_P46100_1531_CPITTK (UniProt P46100),-0.402,-1.05
ARRB2_P32121_126_KLGQHAHPFFFTIPQNLPCSVTLQPGPEDTGK (UniProt P32121),-0.12,-0.146
ARHGAP45_Q92619_809_LCQAFENGK (UniProt Q92619),0.077,0.0355
ANAPC1_Q9H1A4_1074_LLQLCQR (UniProt Q9H1A4),-0.0436,0.000425
ADAM10_O14672_530_DDSDCAR (UniProt O14672),0.552,1.2
ATN1_P54259_851_APVECPSLGPVPHRPPFEPGSAVATVPPYLGPDTPALR (UniProt P54259),-0.143,-0.422
ALDH9A1_P49189_45_VIATFTCSGEK (UniProt P49189),-0.00832,0.0216
ARHGEF6_Q15052_319_VGGCLLSLMPHFK (UniProt Q15052),-0.297,-0.105
AGL_P35573_767_EVPQMCIPGKIEEVVLEAR (UniProt P35573),-0.292,-0.537
ATP2B4_P23634_632_TVIEPMACDGLR (UniProt P23634),-0.0204,-0.262
AFG3L2_Q9Y4W6_313_DVAGCEEAKLEIMEFVNFLK (UniProt Q9Y4W6),-0.324,-0.391
ATP6V1B2_P21281_425_DHADVSNQLYACYAIGK (UniProt P21281),0.162,0.207
ALDH9A1_P49189_355_VLCGGDIYVPEDPK (UniProt P49189),-0.105,0.0431
ALDH1L1_O75891_537_YFAGWCDK (UniProt O75891),-0.0268,-0.223
AIG1_Q9NVV5_6_MALVPCQVLR (UniProt Q9NVV5),-0.836,-1.35

Target,probe-labelled cysteine peptide fold change (10 µM),probe-labelled cysteine peptide fold change (50 µM)
ADAM10_O14672_222_NTCQLYIQTDHLFFK (UniProt O14672),0.033,0.208
ATL2_Q8NHH9_293_HIHNCFSNLGCFLLPHPGLK (UniProt Q8NHH9),-0.0463,-0.137
AKR7A2_O43488_132+156_RLQCPQVDLFYLHAPDHGTPVEETLHACQR (UniProt O43488),-0.245,-0.374
ALKBH5_Q6P6C2_100_LFSQDECAK (UniProt Q6P6C2),-0.000108,0.012
ACSL4_O60488_221_TALLDISCVK (UniProt O60488),0.177,0.0446
AGL_P35573_126_VGADNHVLPLDCVTLQTFLAK (UniProt P35573),0.128,0.0379
ANKRD50_Q9ULJ7_113_QALAFHFCK (UniProt Q9ULJ7),1.31,1.7
ATP13A1_Q9HD20_410_ATTGLKPVDSGCVAYVLR (UniProt Q9HD20),0.133,0.0894
AP2B1_P63010_565_PLISEETDLIEPTLLDELICHIGSLASVYHKPPNAFVEGSHGIHR (UniProt P63010),0.119,-0.142
ARMC6_Q6NXE6_121_FCDQCK (UniProt Q6NXE6),-0.142,-0.663
ACSL3_O95573_85_SVNSLDGLASVLYPGCDTLDK (UniProt O95573),0.0339,0.289
ATM_Q13315_1396_ATFAYISNCHK (UniProt Q13315),-1.94,-2.52
ATAD1_Q8NBU5_229_AQFMSLWDGLDTDHSCQVIVMGATNRPQDLDSAIMR (UniProt Q8NBU5),0.117,0.088
ACSL4_O60488_420_GYDAPLCNLLLFKK (UniProt O60488),-0.291,-1.12
ACTR3_P61158_8+12_LPACVVDCGTGYTK (UniProt P61158),-0.243,-0.313
